Assay outcomes deposited in PubChem BioAssay by Broad Institute.
Tg IFNy HTS: inhibitors of Toxoplasma gondii growth with IFN-gamma; 69,000 tested, 3.8% active; activity change, negative = inhibition, % (no concentration beside the values); Toxoplasma gondii growth in IFN-gamma-treated host cells; active compounds read low; in the data active means activity change below about -70%, passing the limit was not always enough;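 further: host cells are HeLa cells infected with Toxoplasma gondii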
An asterisk follows results filed as active; i = inactive; ! = a repeat was not active. This is one part of a sample in which hits are shown more often than they occur.

SMILES	Tg IFNy HTS
COc1ccc2c3c([nH]c2c1)[C@@H](CO)N(Cc1ccncc1)CC31CCN(CC2CCOCC2)CC1	-9
CC(C)c1ncc(-c2cc(C(=O)N(C)C(C)C)c3ccccc3n2)cn1	-9
Cc1noc(C)c1S(=O)(=O)Nc1ccc(Cl)cc1	33
CS(=O)(=O)CS(=O)(=O)Nc1cc(Cl)cc(Cl)c1	84
OCC1OC(n2cnc3c(NC4CCCC4)ncnc32)C(O)C1O (centres undefined)	9
CCn1cnnc1CN(C)C(=O)c1scc2c1CCCC2	18
CCCNC(=O)N1CC2(C1)CN(C(=O)CN1CCOCC1)[C@H](CO)c1[nH]c3cc(OC)ccc3c12	6
Cc1cccc2c3c([nH]c12)CCN(C(=O)c1sc2nc4n(c(=O)c2c1C)CCC4)C3	17
CCCN(Cc1nccn1C)C(=O)c1cc(CC(C)C)nn1C	66
O=C(Nc1cccc(-n2cnnn2)c1)c1ccccc1	2
COc1cc(OC)cc(-c2nc(N)c3c(C)c(-c4ccc(OC)c(OC)c4)sc3n2)c1	-65
CCOc1ccc(CNC(=O)C2=C(C)C(=O)OC23CCN(Cc2ccccc2)CC3)cc1	109
CCC(c1ccc(F)cc1)n1cc(C(=O)Nc2nc(-c3ccccn3)cs2)nn1 (centres undefined)	-97*
O=C(NCc1nc(Cc2cccs2)no1)c1cccc2ccnn12	-53
COc1ccc2nc(C)cc(SCC(=O)c3ccc(Cl)cc3)c2c1	124
C1CCC(C(CC2CCCCN2)C2CCCCC2)CC1 (centres undefined)	-96*!
Cc1nn(-c2ccccc2)nc1C(=O)Sc1ccc(Cl)cc1	-59
Cc1ccc(/C=C/C(=O)N2CCCC(c3nc(CCNC(=O)C4CC4)cs3)C2)cc1 (centres undefined)	-67
Cc1cc(C)n(-c2nc(-c3ccccc3)cc(-c3ccccc3)n2)n1	-23
Cc1ccc(Nc2nc(C(=O)N(C)Cc3ccccc3)nc3ccccc23)cc1	-77*
COc1ccc(-c2nc(C)ncc2C)cc1Cl	1
COc1ccc(Cn2ccc3ccc(C(=O)NO)cc32)cc1	0
C[C@H]1CN([C@@H](C)CO)C(=O)CCCn2nncc2CO[C@@H]1CN(C)C(=O)Nc1ccc2c(c1)OCCO2	i
Cc1ccc(NC(=O)CN2C(=O)CCc3cc(S(=O)(=O)N4CCCCC4C)ccc32)cc1C (centres undefined)	-84*
CCNC(=O)[C@H]1CC[C@@](C)(C(=O)NCc2cc(C(C)(C)C)n[nH]2)C1(C)C	-2
SMILES	Tg IFNy HTS
Cc1nc(CN(C)Cc2cnc(-c3cccc4ccccc34)nc2)no1	8
CCOC(=O)c1nc(NC2CCN(Cc3ccccc3)CC2)c2ccccc2n1	62
NC(=O)c1ccc(I)c([N+](=O)[O-])c1	20
COC(=O)C(c1ccccc1)N1CCC(O)(c2ccc(C)cn2)CC1 (centres undefined)	5
CCc1ccc(C2c3[nH]c4ccccc4c3CCN2C(=O)CSC)cc1 (centres undefined)	1
C=CC(=O)Nc1cc2c(Nc3ccc(F)c(Cl)c3)ncnc2cc1C#CC(C)(C)N1CCN(C)CC1	-72*
Cc1ccc(S(=O)(=O)NC(C(=O)Oc2ccc3c(C(F)(F)F)cc(=O)oc3c2)c2ccccc2)cc1 (centres undefined)	-6
Cc1c(C(=O)N2CC(C)CC(C)C2)oc2ccc3c(c12)C(=O)CC1(CCCCCC1)O3 (centres undefined)	-99*
CC(C)(C)[S@](=O)N1Cc2cc(C(=O)N[C@@H]3CCN(Cc4ccccc4)C3)nc(-c3cccc(-c4cccnc4)c3)c2[C@@H]1CCO	-53
CO[C@H]1CN(C)C(=O)c2cc(NC(C)=O)ccc2OC[C@H](C)N(S(C)(=O)=O)C[C@H]1C	70
COc1ccc(S(=O)(=O)N(C)C[C@@H]2Oc3ccc(NC(=O)Nc4ccc(C(F)(F)F)cc4)cc3C(=O)N([C@H](C)CO)C[C@@H]2C)cc1	-37
CCc1c(C)c2ccc(OCC(=O)OC(C)C)c(C)c2oc1=O	37
NC(=O)Cc1cccc(C(=O)c2ccccc2)c1N	19
C/C=C/c1ccc(C2[C@H]3CNC[C@@H]2N3S(=O)(=O)c2ccccc2C)cc1 (some centres undefined)	-38
COc1ccccc1-c1n[nH]c(=O)n1CCC(=O)O	-45
FC(F)(F)c1cccc(NC(=S)Nc2ccccn2)c1	-113*
O=C(Nc1ccccc1)c1ccccc1O	-18
CCN1c2cc(C)ccc2-n2cccc2C12CCN(S(=O)(=O)c1ccc(C)c(C)c1)CC2	-112*
Cc1ccc(-c2nc(CCNC(=O)c3ccc(C)c(C)c3)cs2)cc1	i
O=C(c1ccc2cccnc2c1O)N1CCCC(CCc2ccc(F)cc2)C1 (centres undefined)	-81*
COCCC(=O)c1ccc2ccc(N3CCN(Cc4cccnc4)CC3)n2c1	44
COc1ccc(-c2nc(CCNC(=O)c3ccccc3Br)cs2)cc1	i
